From PubChem BioAssay AID1159580 (chemical genetic matrix, 2015)
Among all 5,500 compounds or so, about 2,000 (36%) were called active. Roughly 18% stayed inconclusive and do not appear here. Rule as the data show it: active = normalized growth mostly below about 0.91 (no sharp cut-off); inconclusive = no clear call, values can overlap the other calls; inactive = mostly above about 0.92. This is one part of the list.

Test: chemical genetic growth profiling, strain panel (AID 1159580);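 also: tested at 20 µM; growth read once vehicle control cultures reached saturation at 30 °C; 1 = growth at the plate median or of vehicle wells; lower values mean less growth of the strain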
Details: S. cerevisiae deletion strains, growth OD
[1] = locus YAR019C, strain CDC15, active compounds read low
[2] = locus YBL105C, strain PKC1, active compounds read low
[3] = locus YBR135W, strain CKS1, active compounds read low
[4] = locus YBR136W, strain MEC1, active compounds read low
[5] = locus YBR160W, strain CDC28, active compounds read low
[6] = locus YDL017W, strain CDC7, active compounds read low
[7] = locus YDL028C, strain MPS1, active compounds read low
[8] = locus YDL101C, strain DUN1, active compounds read low
[9] = locus YDL108W, strain KIN28, active compounds read low
[10] = locus YDL132W, strain cdc53, active compounds read low
[11] = locus YDL214C, strain PRR2, active compounds read low
[12] = locus YDR052C, strain DBF4, active compounds read low
[13] = locus YDR054C, strain cdc34, active compounds read low
[14] = locus YDR226W, strain ADK1, active compounds read low
[15] = locus YDR477W, strain SNF1, active compounds read low
[16] = locus YER123W, strain YCK3, active compounds read low
[17] = locus YER133W, strain GLC7, active compounds read low
[18] = locus YFL009W, strain cdc4, active compounds read low
[19] = locus YFL029C, strain CAK1, active compounds read low
[20] = locus YFR003C, strain YPI1, active compounds read low
[21] = locus YFR019W, strain FAB1, active compounds read low
[22] = locus YFR028C, strain CDC14, active compounds read low
[23] = locus YGR040W, strain KSS1, active compounds read low
[24] = locus YGR052W, strain FMP48, active compounds read low
[25] = locus YGR092W, strain DBF2, active compounds read low
[26] = locus YHR030C, strain SLT2, active compounds read low
[27] = locus YHR079C, strain IRE1, active compounds read low
[28] = locus YHR082C, strain KSP1, active compounds read low
[29] = locus YHR205W, strain SCH9, active compounds read low
[30] = locus YIL147C, strain SLN1, active compounds read low
[31] = locus YJL095W, strain BCK1, active compounds read low
[32] = locus YJL128C, strain PBS2, active compounds read low
[33] = locus YJL157C, strain FAR1, active compounds read low
[34] = locus YJR016C, strain ILV3, active compounds read low
[35] = locus YJR066W, strain TOR1 (second series), active compounds read low
[36] = locus YJR066W, strain TOR1, active compounds read low
[37] = locus YKL048C, strain ELM1, active compounds read low
[38] = locus YKL067W, strain YNK1, active compounds read low
[39] = locus YKL101W, strain HSL1, active compounds read low
[40] = locus YKL193C, strain SDS22, active compounds read low
[41] = locus YKL203C, strain TOR2, active compounds read low
[42] = locus YLR113W, strain HOG1, active compounds read low
[43] = locus YLR133W, strain CKI1, active compounds read low
[44] = locus YLR403W, strain SFP1, active compounds read low
[45] = locus YML070W, strain DAK1, active compounds read low
[46] = locus YMR001C, strain CDC5, active compounds read low
[47] = locus YMR205C, strain PFK2 (second series), active compounds read low
[48] = locus YMR277W, strain FCP1, active compounds read low
[49] = locus YNL006W, strain LST8, active compounds read low
[50] = locus YNL020C, strain ARK1, active compounds read low
[51] = locus YNL161W, strain CBK1, active compounds read low
[52] = locus YNL183C, strain NPR1, active compounds read low
[53] = locus YNL207W, strain RIO2, active compounds read low
[54] = locus YNL222W, strain SSU72, active compounds read low
[55] = locus YNL307C, strain MCK1 (second series), active compounds read low
[56] = locus YOL078W, strain AVO1, active compounds read low
[57] = locus YOL136C, strain PFK27, active compounds read low
[58] = locus YOR061W, strain CKA2, active compounds read low
[59] = locus YOR119C, strain RIO1, active compounds read low
[60] = locus YOR231W, strain MKK1, active compounds read low
[61] = locus YOR329C, strain SCD5, active compounds read low
[62] = locus YPL031C, strain PHO85, active compounds read low
[63] = locus YPL153C, strain RAD53, active compounds read low
[64] = locus YPL204W, strain HRR25, active compounds read low
[65] = locus YPL209C, strain IPL1, active compounds read low
[66] = locus YPL256C, strain CLN2, active compounds read low
[67] = locus YPR025C, strain CCL1, active compounds read low
[68] = locus YPR106W, strain ISR1, active compounds read low
[69] = locus YPR111W, strain DBF20, active compounds read low
[70] = strain NNK1, active compounds read low
[71] = strain TSCII, active compounds read low

Measured: normalized growth

CCC1(c2ccccc2)OC(c2cc(Cl)cc(Cl)c2O)Nc2ccccc21 (stereo not drawn)
inactive: [1] 0.96 | [2] 0.964 | [3] 0.965 | [4] 0.968 | [5] 0.964 | [6] 0.965 | [7] 0.966 | [8] 0.986 | [9] 0.968 | [10] 0.963 | [11] 0.705 | [12] 0.976 | [13] 0.954 | [14] 0.97 | [17] 0.734 | [18] 0.962 | [19] 0.967 | [20] 0.958 | [22] 0.963 | [24] 0.651 | [28] 0.689 | [29] 0.639 | [30] 0.964 | [32] 0.93 | [34] 0.962 | [35] 0.633 | [36] 0.572 | [40] 0.971 | [41] 0.751 | [46] 0.971 | [48] 0.968 | [49] 0.969 | [51] 0.962 | [52] 0.646 | [53] 0.96 | [54] 0.956 | [56] 0.967 | [59] 0.753 | [61] 0.962 | [62] 0.685 | [65] 0.954 | [67] 0.96 | [68] 0.954 | [69] 0.957 | [70] 0.963 | [71] 0.966
active: [15] 0.689 | [16] 0.513 | [21] 0.738 | [23] 0.689 | [25] 0.233 | [26] 0.449 | [27] 0.461 | [31] 0.464 | [33] 0.564 | [37] 0.717 | [38] 0.696 | [39] 0.678 | [42] 0.539 | [43] 0.623 | [44] 0.572 | [45] 0.561 | [47] 0.688 | [50] 0.552 | [55] 0.551 | [57] 0.452 | [58] 0.469 | [60] 0.476 | [63] 0.562 | [64] 0.604 | [66] 0.47

O=S(=O)(Nc1cc(-c2cccs2)nn1-c1ccc(I)cc1)c1cccc(F)c1
inactive: [1] 0.957 | [2] 0.966 | [3] 0.966 | [4] 0.97 | [5] 0.956 | [6] 0.97 | [7] 0.948 | [8] 0.983 | [9] 0.958 | [10] 0.966 | [11] 0.926 | [12] 0.983 | [13] 0.986 | [14] 0.961 | [15] 0.926 | [16] 0.929 | [17] 0.951 | [18] 0.971 | [19] 0.953 | [20] 0.979 | [21] 0.974 | [22] 0.983 | [23] 0.931 | [24] 0.966 | [25] 0.876 | [27] 0.922 | [28] 0.968 | [29] 0.863 | [30] 0.967 | [31] 0.903 | [32] 0.91 | [33] 0.956 | [34] 0.969 | [35] 0.952 | [36] 0.906 | [37] 0.947 | [38] 0.912 | [39] 0.931 | [40] 0.971 | [41] 1.03 | [43] 0.935 | [44] 0.944 | [45] 0.936 | [46] 0.966 | [47] 0.945 | [48] 0.968 | [49] 0.964 | [50] 0.946 | [51] 0.974 | [52] 0.986 | [53] 0.968 | [54] 0.956 | [55] 0.911 | [56] 0.966 | [57] 0.925 | [58] 0.951 | [59] 0.961 | [60] 0.935 | [61] 0.968 | [62] 0.928 | [63] 0.943 | [64] 0.928 | [65] 0.975 | [66] 0.87 | [67] 0.966 | [68] 0.964 | [69] 1.01 | [70] 0.965 | [71] 0.965
active: [26] 0.715 | [42] 0.848

COc1ccc(-c2cc(NS(=O)(=O)c3cccc(F)c3)n(-c3ccc(Cl)c(Cl)c3)n2)cc1
active: [26] 0.635 | [42] 0.811 | [66] 0.828
inactive: [1] 0.961 | [2] 0.971 | [3] 0.977 | [4] 0.965 | [5] 0.963 | [6] 0.97 | [7] 0.945 | [8] 0.979 | [9] 0.975 | [10] 0.977 | [11] 0.92 | [12] 0.984 | [13] 0.966 | [14] 0.961 | [15] 0.903 | [16] 0.908 | [17] 0.94 | [18] 0.947 | [19] 0.961 | [20] 0.98 | [21] 0.931 | [22] 0.965 | [23] 0.894 | [24] 0.954 | [25] 0.838 | [27] 0.888 | [28] 0.873 | [29] 0.856 | [30] 0.959 | [31] 0.888 | [32] 0.921 | [33] 0.939 | [34] 0.972 | [35] 0.922 | [36] 0.87 | [37] 0.929 | [38] 0.91 | [39] 0.87 | [40] 0.968 | [41] 0.995 | [43] 0.912 | [44] 0.924 | [45] 0.906 | [46] 0.956 | [47] 0.937 | [48] 0.947 | [49] 0.966 | [50] 0.89 | [51] 0.971 | [52] 0.956 | [53] 0.973 | [54] 0.958 | [55] 0.839 | [56] 0.976 | [57] 0.887 | [58] 0.87 | [59] 0.944 | [60] 0.873 | [61] 0.967 | [62] 0.913 | [63] 0.915 | [64] 0.905 | [65] 0.97 | [67] 0.966 | [68] 0.963 | [69] 0.942 | [70] 0.961 | [71] 0.962

COc1ccc(-n2nc(C(F)(F)F)cc2-c2ccc(Cl)cc2)cc1
inactive: locus YAL040C, strain CLN3, active compounds read low 1.09 | locus YCL061C, strain MRC1 (second series), active compounds read low 1.01 | locus YDR363W, strain ESC2, active compounds read low 1.02 | locus YER002W, strain NOP16, active compounds read low 1.03 | locus YGR078C, strain PAC10, active compounds read low 1.01 | locus YMR263W, strain SAP30, active compounds read low 1 | locus YMR307W, strain GAS1, active compounds read low 1.01 | locus YNL175C, strain NOP13, active compounds read low 1.02 | locus YNL197C, strain WHI3, active compounds read low 1.02 | locus YNL224C, strain SQS1, active compounds read low 0.998 | locus YNL322C, strain KRE1, active compounds read low 1.02 | locus YOR083W, strain WHI5 (second series), active compounds read low 1.02 | locus YPL055C, strain LGE1, active compounds read low 1.02 | locus YPL241C, strain CIN2, active compounds read low 1

O=S(=O)(Nc1ccc(-n2nc(C(F)(F)F)cc2-c2cccs2)cc1)c1ccc(F)cc1
inactive: [1] 0.993 | [2] 0.979 | [3] 0.997 | [4] 0.991 | [5] 0.998 | [6] 0.99 | [7] 0.995 | [8] 0.993 | [9] 1 | [10] 0.989 | [11] 0.986 | [12] 0.98 | [13] 0.982 | [14] 0.996 | [15] 0.991 | [16] 0.979 | [17] 0.973 | [18] 0.991 | [19] 0.994 | [20] 0.99 | [21] 0.985 | [22] 0.997 | [23] 0.987 | [24] 1.04 | [25] 0.99 | [26] 1.01 | [27] 0.993 | [28] 1.06 | [29] 0.983 | [30] 0.99 | [31] 1.04 | [32] 0.951 | [33] 0.979 | [34] 0.999 | [35] 0.956 | [36] 1.04 | [37] 0.991 | [38] 0.991 | [39] 0.995 | [40] 0.986 | [41] 1.04 | [42] 0.938 | [43] 0.983 | [44] 0.972 | [45] 0.992 | [46] 0.989 | [47] 0.995 | [48] 0.992 | [49] 0.991 | [50] 0.987 | [51] 0.989 | [52] 1.02 | [53] 0.993 | [54] 0.99 | [55] 0.996 | [56] 0.994 | [57] 0.973 | [58] 0.998 | [59] 1.05 | [60] 0.974 | [61] 0.988 | [62] 0.986 | [63] 0.997 | [64] 0.966 | [65] 0.988 | [66] 0.94 | [67] 0.993 | [68] 0.978 | [69] 0.974 | [70] 0.975 | [71] 0.995
